In PubChem BioAssay:
Active and inactive are the calls of the source. Unless noted, how the calls were made is not given here.

How the values were obtained:
[1] = anti-His antibody binders, primary screen, artefact control for SMM control protein annotation, biochemical, small-molecule microarray, 635 nm fluorescence (AID 1128); conditions: anti-His Alexa647 antibody binding, higher = more signal;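 further: score merges feature fluorescence with signal-to-noise for each printed compound spot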
[2] = tested on: Human papillomavirus type 1a E7 protein (residues 1-88); experiment: HPV1a E7 small-molecule binders, primary screen, biochemical, small-molecule microarray, residues 1-88, 635 nm (AID 1129); conditions: small-molecule microarray binding, fluorescence 635 nm; higher = more signal
[3] = biological target: Focal adhesion kinase 1 (Homo sapiens) (UniProt Q05397); experiment: small-molecule microarray binders of FAK, primary screen, biochemical, 635/667 nm fluorescence, BSA, DTT (AID 1130); conditions: PTK2 binding, 635 nm fluorescence, higher = more signal;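 further: composite of spot emission at 667 nm and signal to noise over triplicate slides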
[4] = tested on: Fibrinogen (Alexa647-labelled); experiment: fibrinogen binders on compound microarrays, profiling panel, artefact control for SMM control-protein annotation, biochemical, small-molecule microarray, 635/667 nm fluorescence (AID 1131); conditions: fibrinogen-A647 binding fluorescence, higher = more signal;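 further: z-score merges 667 nm fluorescence with per-spot signal-to-noise over triplicate slides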
[5] = biological target: Follistatin (Homo sapiens) (UniProt P19883); experiment: follistatin binders on small-molecule microarrays, primary screen, biochemical, small-molecule microarray, 635/667 nm fluorescence (AID 1132); conditions: FST binding, 635 nm fluorescence, higher = more signal
[6] = biological target: Fibroblast growth factor 2 (Homo sapiens) (UniProt P09038); experiment: FGF2 binders on small-molecule microarrays, primary screen, biochemical, small-molecule microarray, 635/667 nm fluorescence (AID 1133); conditions: small-molecule microarray binding, FGF2, fluorescence 635/667; higher = more signal
[7] = mitochondrial membrane potential change in A549 cells, profiling panel, cell-based, JC-1 fluorescence, basal, 24 h, 100 nL (AID 1138); conditions: higher = more signal;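 further: A549 lung adenocarcinoma cells under basal conditions with no added stimulus; test concentration not given here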
[8] = tested on: Lefty1; experiment: Lefty1 binders on small-molecule microarrays, primary screen, biochemical, small-molecule microarray, 635/667 nm fluorescence (AID 1139); conditions: small-molecule microarray binding, fluorescence 635/667; higher = more signal
[9] = tested on: wheat germ agglutinin (Triticum aestivum), Alexa647-labelled; experiment: wheat germ agglutinin binders on compound microarrays, profiling panel, artefact control for SMM control-protein annotation, biochemical, small-molecule microarray, 635/667 nm fluorescence (AID 1140); conditions: WGA-A647 binding, 635 nm fluorescence, higher = more signal;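 further: score merges 667 nm feature emission with signal to noise over triplicate slides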
[10] = biological target: Luciferin 4-monooxygenase (Photinus pyralis) (UniProt P08659); experiment: firefly luciferase enzyme inhibitors, primary screen, biochemical, luminescence, purified enzyme, 2006 set (AID 1141); conditions: SteadyGlo luminescence, 30 min, higher = more signal, called active from +8 up or from −8 down;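 further: cell-free assay with purified firefly luciferase at 100 ng per well in PBS; test concentration not given here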
[11] = tested on: Wnt5a (protein binding on small-molecule microarray); experiment: Wnt5a binders on small-molecule microarray, primary screen, biophysical, 635/667 nm fluorescence (AID 1142); conditions: 635 nm fluorescence, higher = more signal;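 further: fluorescence read at 667 nm with signal to noise per printed feature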
[12] = cell viability in Huh7 cells, primary screen, cytotoxicity control for HCV replication inhibitor project, CellTiter-Glo luminescence, basal, 48 h (AID 1143); conditions: Huh7 HCV replicon, higher = more signal, called active from +8 up or from −8 down;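 further: Huh7 hepatoma cells carrying a hepatitis C replication reporter with no stimulus; test concentration not given here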
[13] = P. aeruginosa biofilm formation inhibitors, primary screen, PAO1 strain, BacTiter-Glo luminescence, LB-PBS (AID 1144); conditions: 12 h, higher = more signal
[14] = CREB reporter modulators without forskolin, primary screen, cell-based, PC12, CRE-LacZ reporter, unstimulated (AID 1145); conditions: no forskolin, luminescence, 4.5 h, higher = more signal, called active from +8 up or from −8 down
[15] = CREB reporter modulators under forskolin, primary screen, cell-based, PC12, CRE-LacZ reporter, forskolin-stimulated (AID 1146); conditions: luminescence, 4.5 h, higher = more signal, called active from +8 up or from −8 down;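 further: PC12 cells with 6xCRE LacZ reporter stimulated by forskolin 10 µM; beta-galactosidase reporter signal reflecting CREB driven transcription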
[16] = biological target: Streptavidin (Streptomyces avidinii) (UniProt P22629); experiment: streptavidin binders on small-molecule microarray, primary screen, artefact control for SMM compound annotation, biophysical, 635/667 nm fluorescence (AID 1147); conditions: streptavidin binding, higher = more signal;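 further: signal reflects streptavidin binding to arrayed compounds as a control protein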
[17] = small-molecule binders of probe aInhba, primary screen, biochemical, small-molecule microarray, 635/667 nm fluorescence (AID 1148); conditions: higher = more signal;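 further: score merges 667nm spot fluorescence with signal-to-noise for antibody binding to printed compounds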
[18] = biological target: Torsin-1A (Homo sapiens) (UniProt O14656); experiment: torsin A binders from cell lysate, primary screen, small-molecule microarray, wild-type, 635/667 nm (AID 1149); conditions: COS7 hTOR1A-WT lysate, 635 nm fluorescence, higher = more signal
[19] = biological target: Torsin-1A (Homo sapiens) (UniProt O14656); experiment: small-molecule binders of mutant TOR1A in lysate, primary screen, cell lysate, small-molecule microarray, COS7 lysate, 635/667 nm fluorescence (AID 1150); conditions: COS7 hTOR1A mutant lysate, 635 nm fluorescence, higher = more signal;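 further: score pools 667 nm emission and signal to noise measuring lysate protein binding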
[20] = tested on: Sonic hedgehog protein (Shh); experiment: small-molecule binders of Shh protein, primary screen, biochemical, small-molecule microarray, 635/667 nm fluorescence (AID 1151); conditions: small-molecule microarray binding, 635 nm fluorescence; higher = more signal;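 further: Shh protein binding to compounds spotted on small-molecule microarray slides; score combines spot fluorescence intensity with signal-to-noise across triplicate slides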

Sequence of Luciferin 4-monooxygenase (Photinus pyralis) (P08659 whole entry, looked up): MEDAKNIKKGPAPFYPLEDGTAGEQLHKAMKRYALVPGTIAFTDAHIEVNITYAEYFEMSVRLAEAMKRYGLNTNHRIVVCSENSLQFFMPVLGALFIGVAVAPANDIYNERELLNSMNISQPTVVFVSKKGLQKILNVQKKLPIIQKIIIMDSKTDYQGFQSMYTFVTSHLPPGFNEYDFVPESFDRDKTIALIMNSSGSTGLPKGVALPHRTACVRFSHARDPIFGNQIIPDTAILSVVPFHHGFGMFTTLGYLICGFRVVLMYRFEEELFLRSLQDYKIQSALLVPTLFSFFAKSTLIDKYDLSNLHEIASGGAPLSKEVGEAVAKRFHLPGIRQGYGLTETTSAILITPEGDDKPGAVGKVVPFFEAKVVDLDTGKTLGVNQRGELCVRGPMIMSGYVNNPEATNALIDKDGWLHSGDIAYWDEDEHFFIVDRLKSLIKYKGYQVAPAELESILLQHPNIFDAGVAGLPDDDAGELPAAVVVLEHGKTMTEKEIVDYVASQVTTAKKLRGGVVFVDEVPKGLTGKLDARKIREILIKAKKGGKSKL
Sequence of Streptavidin (Streptomyces avidinii) (P22629 whole entry, looked up): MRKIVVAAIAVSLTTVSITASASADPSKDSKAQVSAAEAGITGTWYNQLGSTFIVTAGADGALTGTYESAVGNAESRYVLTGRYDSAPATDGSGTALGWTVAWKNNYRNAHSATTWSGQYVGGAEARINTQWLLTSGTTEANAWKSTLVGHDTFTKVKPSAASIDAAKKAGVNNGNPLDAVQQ
Sequence of Torsin-1A (Homo sapiens) (O14656 whole entry, looked up): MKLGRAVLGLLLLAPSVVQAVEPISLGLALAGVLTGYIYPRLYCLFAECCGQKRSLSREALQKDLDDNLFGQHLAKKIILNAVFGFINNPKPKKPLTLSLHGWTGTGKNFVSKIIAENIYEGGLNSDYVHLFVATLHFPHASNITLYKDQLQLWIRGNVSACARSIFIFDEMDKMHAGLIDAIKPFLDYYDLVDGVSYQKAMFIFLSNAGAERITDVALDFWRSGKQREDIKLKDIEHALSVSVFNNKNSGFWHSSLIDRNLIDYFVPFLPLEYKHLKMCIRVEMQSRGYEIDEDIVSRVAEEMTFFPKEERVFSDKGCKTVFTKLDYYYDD
Sequence of Fibroblast growth factor 2 (Homo sapiens) (P09038 whole entry, looked up): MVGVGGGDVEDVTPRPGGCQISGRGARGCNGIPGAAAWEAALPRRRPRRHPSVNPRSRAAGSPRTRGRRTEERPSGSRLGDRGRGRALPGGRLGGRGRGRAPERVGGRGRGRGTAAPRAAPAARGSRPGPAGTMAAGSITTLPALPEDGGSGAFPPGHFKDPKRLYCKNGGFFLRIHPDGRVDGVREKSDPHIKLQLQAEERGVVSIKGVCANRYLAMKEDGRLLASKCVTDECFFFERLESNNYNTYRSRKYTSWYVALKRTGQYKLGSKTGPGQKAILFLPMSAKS
Sequence of Follistatin (Homo sapiens) (P19883 whole entry, looked up): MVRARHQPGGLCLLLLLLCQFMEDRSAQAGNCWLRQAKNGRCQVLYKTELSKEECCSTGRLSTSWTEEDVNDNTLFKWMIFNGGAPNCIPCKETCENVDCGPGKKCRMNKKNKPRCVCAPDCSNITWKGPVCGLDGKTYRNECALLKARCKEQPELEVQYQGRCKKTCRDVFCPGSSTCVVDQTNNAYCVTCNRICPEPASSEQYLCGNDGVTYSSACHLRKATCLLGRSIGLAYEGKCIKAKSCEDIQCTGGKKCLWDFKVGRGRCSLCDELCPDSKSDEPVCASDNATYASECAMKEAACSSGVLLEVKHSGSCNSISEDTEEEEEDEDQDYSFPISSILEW
Sequence of Focal adhesion kinase 1 (Homo sapiens) (Q05397 whole entry, looked up): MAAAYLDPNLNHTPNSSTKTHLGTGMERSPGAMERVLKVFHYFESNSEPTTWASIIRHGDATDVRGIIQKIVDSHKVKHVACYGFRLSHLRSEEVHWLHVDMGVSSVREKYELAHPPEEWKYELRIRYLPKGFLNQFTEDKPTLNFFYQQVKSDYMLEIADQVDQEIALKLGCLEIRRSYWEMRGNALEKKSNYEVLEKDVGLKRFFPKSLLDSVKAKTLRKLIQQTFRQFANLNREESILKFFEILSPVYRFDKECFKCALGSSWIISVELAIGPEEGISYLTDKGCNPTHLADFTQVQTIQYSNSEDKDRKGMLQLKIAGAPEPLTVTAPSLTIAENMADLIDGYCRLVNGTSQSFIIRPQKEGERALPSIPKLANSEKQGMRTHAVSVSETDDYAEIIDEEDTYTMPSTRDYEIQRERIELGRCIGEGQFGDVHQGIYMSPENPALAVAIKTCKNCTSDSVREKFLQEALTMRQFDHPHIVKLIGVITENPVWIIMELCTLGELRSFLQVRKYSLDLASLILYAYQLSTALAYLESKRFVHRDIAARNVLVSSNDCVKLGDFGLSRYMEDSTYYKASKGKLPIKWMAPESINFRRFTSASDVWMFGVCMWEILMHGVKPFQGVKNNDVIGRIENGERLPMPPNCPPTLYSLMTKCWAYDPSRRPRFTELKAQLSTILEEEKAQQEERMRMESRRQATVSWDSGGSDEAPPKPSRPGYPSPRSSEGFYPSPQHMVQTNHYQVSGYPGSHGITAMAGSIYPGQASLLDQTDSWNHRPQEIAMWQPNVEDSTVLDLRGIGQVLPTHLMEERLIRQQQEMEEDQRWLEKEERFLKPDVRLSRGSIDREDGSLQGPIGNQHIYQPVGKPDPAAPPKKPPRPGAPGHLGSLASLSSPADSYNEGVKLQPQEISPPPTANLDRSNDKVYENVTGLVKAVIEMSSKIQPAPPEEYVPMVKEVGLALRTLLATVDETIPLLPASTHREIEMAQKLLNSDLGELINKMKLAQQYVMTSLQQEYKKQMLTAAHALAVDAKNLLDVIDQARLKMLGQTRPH

Row | SMILES | composite z-score [1] | composite z-score [2] | composite z-score [3] | composite z-score [4] | composite z-score [5] | composite z-score [6] | z-score [7] | composite z-score [8] | composite z-score [9] | z-score [10] | composite z-score [11] | z-score [12] | z-score [13] | z-score [14] | z-score [15] | composite z-score [16] | composite z-score [17] | composite z-score [18] | composite z-score [19] | composite z-score [20]
1 | CCCCN1CC=CC23O[C@@H]4C=CCOC(=O)[C@@H]4[C@H]2C(=O)N(CCCO)[C@@H]3C1=O (stereo not given in full) | 0.56 | -0.518 | -0.609 | -1.28 | -1.45 | -0.682 | -1.08 | -0.199 | -0.929 | -0.135 (inactive) | -0.133 | -1.98 (inactive) | -0.766 (inactive) | -0.757 (inactive) | 1.47 (inactive) | -0.808 | -0.23 | 0.222 | -0.107 | -0.512
2 | CC(CO)N1C(=O)[C@@H]2C3C(=O)OCCC/C=C\[C@H]3OC23C=CCN(Cn2nnc4ccccc42)C(=O)[C@@H]13 (stereo not given in full) | 3.15 | -0.589 | -0.923 | -0.326 | -0.171 | -0.614 | 0.918 | -0.13 | -0.276 | 0.196 (inactive) | -0.275 | 0.39 (inactive) | -1.36 (inactive) | -0.358 (inactive) | -0.691 (inactive) | -0.521 | -0.024 | -1.02 | -0.296 | 0.276
3 | COC(=O)[C@@]1(Cc2ccc(OC)cc2)[C@H]2c3cc(C(=O)N(C)C)n(Cc4nc5ccccc5[nH]4)c3C[C@H]2CN1C(=O)c1ccccc1 | 1.39 | 1.26 | 1.34 | 0.991 | 0.907 | -0.295 | 1.95 | -0.117 | 1.35 | 2.41 (inactive) | 0.38 | -3.83 (inactive) | 0.179 (inactive) | -0.375 (inactive) | -0.139 (inactive) | 1.12 | 0.698 | 0.314 | 0.432 | -0.388
4 | COC1(C)CN(Cc2ccccc2Br)[C@H](/C=C/c2ccccc2)[C@H](Cc2ccccc2)O1 (stereo not given in full) | 0.258 | -0.561 | 0.106 | -0.291 | -0.598 | -0.375 | 0.267 | 0.0787 | 0.0565 | -0.238 (inactive) | -0.243 | -0.391 (inactive) | -0.198 (inactive) | 1.93 (inactive) | 0.874 (inactive) | -0.332 | -0.0719 | -0.558 | 0.357 | -0.191
5 | C[C@]12C(=O)N(CCCCCCO)[C@@H]3C(=O)N(c4ccc(Cl)cc4)CC=CC31O[C@@H]1/C=C\CCCOC(=O)C12 (stereo not given in full) | 0.0039 | -0.401 | 0.657 | -2.42 | -0.448 | -1.12 | 0.846 | -0.408 | 0.608 | -1.64 (inactive) | -0.143 | -0.0337 (inactive) | -1.5 (inactive) | 0.0686 (inactive) | -0.475 (inactive) | -0.781 | -0.104 | -1.38 | -0.825 | 0.128
